Most compounds without a hit are left out; they make up all but 17% or so of the library.
DT40 TDP1 no CPT = qHTS for Inhibitors of human tyrosyl-DNA phosphodiesterase 1 (TDP1): qHTS in cells in absence of CPT. AID 686978, 2013. hit rate 15% among 420,000. DT40 Tdp1-/- hTDP1 cells, no CPT, ATP luminescence, 48 h. Potency, µM (series often up to 46.2 µM), for inactives: at the highest dose activity change, negative = growth inhibition, hits mostly inhibitors; also: % is scaled to controls: 0 for no effect and ±100 for the full control effect; nearly all actives have a fitted effect of over 55% in size
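Chicken DT40 Tdp1-/- cells complemented with human TDP1, screened without camptothecin (DMSO vehicle only), 400 cells/well. Compounds pin-transferred, cells incubated at 37 °C for at least 48 hr. Growth read as ATP-dependent luminescence (CellTiter-Glo, 30 min at RT).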
S2 tox = reduces viability in counter-screen for ATXN expression inhibitors. Potency, µM (doses to about 56.7 µM), usual class: cytotoxic. hit rate 0.49% among 400,000. S2 cells (HEK-293 line with an ATXN2-luciferase reporter) viability, CellTiter-Fluor protease fluorescence, 24 h; also: nearly all actives have a fitted effect of over 40% in size
ATXN2 expr inh = inhibitors of ATXN2 expression; Potency, µM (highest dose often 57 µM), without a hit: at the highest dose activity change, negative = inhibition, usual class: inhibitors; hit rate 0.72% among 360,000; HEK-293 ATXN2-luciferase reporter, luminescence, 24 h; AID 1745845; also: % is scaled to controls: 0 for no effect and ±100 for the full control effect; nearly all actives have a fitted effect of over 55% in size
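ATXN2-luciferase reporter cells (luciferase flanked by upstream and downstream ATXN2 gene portions) were treated 24 h at 37 °C with compounds at up to 57 uM. SteadyGlo luminescence gave expression; GF-AFC fluorescence gave viability.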
TDP1 cell CPT = DT40-hTDP1 cell growth loss with CPT | chicken DT40 Tdp1-/-;hTDP1 cells + 20 nM CPT, ATP luminescence, 48 h | Potency, µM (top dose mostly 46.2 µM), for inactives: at the highest dose activity change, negative = growth inhibition, most hits filed as inhibitors | hit rate 12% among 420,000 | AID 686979; also: % is scaled to controls: 0 for no effect and ±100 for the full control effect; nearly all actives have a fitted effect of over 55% in size
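Chicken DT40 Tdp1-/- cells stably complemented with human TDP1 were seeded at 400 cells/well in medium containing 20 nM camptothecin, exposed to pin-transferred compounds, and grown at 37 °C for at least 48 hr. Viability was read as ATP luminescence.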
HepG2 viability = HepG2 cytotoxicity, counter-screen for TGF-b inhibitors | HepG2 CAGA-GFP viability, ATP luminescence, 18 h | Potency, µM (series often up to 46.1 µM), inactives show top-dose activity change, negative = cytotoxicity, actives largely listed as cytotoxic | hit rate 0.76% among 410,000
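CellTiter-Glo luminescence gave cytotoxicity after 18 hours at 37 degrees C. The cells were HepG2 CAGA-GFP in 1% FBS DMEM, stimulated with 500 pg/mL TGF-beta after compound addition. %Activity was normalised to no-cell wells (complete cell-killing) and DMSO (no toxicity), and curves were fitted and classified.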
TGFb inhibitor = inhibitors of TGF-b signaling | AID 588855 | hit rate 1.2% among 410,000 | Potency, µM (highest dose often 46.1 µM), for inactives: at the highest dose activity, negative = inhibition, usual class: inhibitors | HepG2 CAGA-GFP TGF-b/SMAD3 reporter, GFP fluorescence, 18 h; TGF-beta stimulated, 500 pg/mL final; also: % is scaled to controls: 0 for no effect and ±100 for the full control effect; nearly all actives have a fitted effect of over 65% in size
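TGF-beta reporter screen: HEPG2 CAGA-GFP, 1% FBS, 500 pg/mL TGF-beta final, 18 h; per-cell GFP summed per well; curves fitted and categorized by class.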
* = called active by the depositor; i = inactive; ? = inconclusive; · = not tested or not shown; [ ] = another dose, or the depositor's remark. Calls follow the shape of the dose curve; as a rule, active = well fitted curve in the direction sought with a large enough effect; inconclusive = small, poorly fitted or top-dose-only effect, or another doubt; inactive = no such curve, though single readings can be large; an effect the other way counts as inactive or inconclusive. Potency is read from the fitted curve at half-maximal effect.

SMILES | DT40 TDP1 no CPT | S2 tox | ATXN2 expr inh | TDP1 cell CPT | HepG2 viability | TGFb inhibitor
Cc1c(NC(=O)c2cc(-c3ccc(F)cc3)on2)c(=O)n(-c2ccccc2)n1C | ? | i | 0.0% | 4.4% | 3.5% | -13.0%
Cc1ccccc1Nc1nc(N)nc(CCl)n1 | 23.1µM* | ? | -38.3% | 20.6µM* | 1.2% | -16.0%
Cc1cccc(Nc2nc(N)c([N+](=O)[O-])c(N3CCCC(C)C3)n2)c1 (stereo not given) | 10.3µM* | ? | ? | 13µM* | -88.4% | ?
COc1ccc(NS(=O)(=O)c2ccc(Cl)c(NC(=O)c3cccnc3Cl)c2)cc1 | 16.4µM* | i | · | ? | -54.1% | ?
CCOc1ccc(NC(=O)c2nc(S(=O)(=O)Cc3ccc(F)cc3)ncc2Cl)cc1 | 0.398µM* | · | · | 0.501µM* | -95.7% | 11.2µM*
COC(=O)c1ccc(-c2c(-c3ccccc3)ncc3cc(F)ccc23)cc1 | 25.9µM* | ? | -13.3% | 13µM* | -10.3% | -11.2%
C=C1C(=O)[C@]23C[C@H]1CCC2[C@@]1(C)C(C[C@@H]3O)[C@](C)(C(=O)O)C[C@H](O)[C@@H]1O (stereo not given in full) | 8.0% | i | 2.6% | 2.1% | -1.6% | -3.8%
Cc1noc(C)c1COc1cccc(C(=O)OC(C)C(=O)Nc2ccc3c(c2)OCO3)c1 (stereo not given) | 0.82µM* | ? | -10.0% | 1.03µM* | -6.3% | -30.9%
Cc1cccc(C)c1OCC(=O)Nc1cc(Cl)ccc1-n1cncn1 | -21.1% | i | -3.5% | -7.7% | 1.4% | 9.0%
N#C/C(=C\c1ccc(N2CCOCC2)o1)c1nc2ccccc2[nH]1 | 23.1µM* | i | -19.4% | ? | -11.2% | 259.5%
CN(Cc1ccccc1)C1=CC(=[N+]2CCCCC2)CC(C)(C)C1 | 0.0103µM* | i | ? | 0.146µM* | -25.6% | 11.2µM*
COc1ccc(S(=O)(=O)N2CCN(c3nn(C)c(=O)n(C)c3=O)CC2)cc1 | 16.4µM* | i | -23.6% | ? | -40.4% | -18.2%
COc1ccc(-c2ccc(C(=O)N(C)Cc3csc(C)n3)c(N3CCC(N4CCc5ccccc5C4)CC3)n2)cc1 | -21.5% | i | · | 7.6%[9.04 µM] | · | ·
CCCCCCC1CC(=CN(C)C)C(=O)O1 (stereo not given) | 16.4µM* | ? | · | ? | -28.0% | ?
CCCn1c(N)c(C(=O)CSc2nc(C)cs2)c(=O)n(C)c1=O | 11.6µM* | i | -11.1% | ? | -26.3% | 0.4%
COc1cc2c(c(OC)c1OC)C(c1ccccc1C)CC(=O)O2 (stereo not given) | -1.7% | i | 5.9% | 7.6% | 4.2% | -1.9%
COc1ccc(C(=O)C2CCCN(Cc3cccn3-c3ccc(Cl)cn3)C2)c(OC)c1 (stereo not given) | 20.6µM* | i | -23.3%[11.3 µM] | 13µM* | -16.4% | ?
CN1C(=O)c2ccccc2Sc2ccc(NC(=O)COc3ccc(Cl)cc3)cc21 | 11.6µM* | ? | -2.8% | 20.6µM* | -16.8% | 2.82µM*
COC(=O)c1ccc(NC(=O)Nc2nnc(N(C)C3CCCCC3)s2)cc1 | ? | · | · | ? | -5.4% | -17.0%
CC(=O)OC(/C(O)=C(\C#N)c1nc2ccccc2[nH]1)c1ccccc1 (stereo not given) | 18.4µM* | i | -28.1% | ? | -18.1% | -9.6%
c1ccc(-c2nc(N3CCCCCC3)c3ccccc3n2)nc1 | 2.31µM* | 11.2µM* | ? | 2.06µM* | 6.5% | 0.5%
Cc1cc(/C=N/N2CCN(C)CC2)c(C)n1-c1ccc(Cl)cc1 | -15.0% | i | -7.2% | ? | -3.0% | 0.1%
OC(COc1cccc2ccccc12)CN1CCN(c2ccccc2)CC1 (stereo not given) | ? | i | · | 18.4µM* | -30.9% | -15.1%
COc1ccc(OC)c(N(CC(=O)NCc2ccccc2)S(=O)(=O)c2ccc(OC)c(OC)c2)c1 | ? | i | 8.2% | 20.6µM* | 7.1% | 0.0%
Cc1cc(C)cc(-n2ncc3c2CCCC3NC(=O)CCCn2cncn2)c1 (stereo not given) | -0.9% | i | 7.5% | 6.1% | 2.9% | -4.5%
SMILES | DT40 TDP1 no CPT | S2 tox | ATXN2 expr inh | TDP1 cell CPT | HepG2 viability | TGFb inhibitor
Oc1ccccc1-c1cc(-c2ccco2)[nH]n1 | -25.5% | i | 104.2% | -10.9% | -15.7% | -12.9%
COc1cc2nc(C3CCC3)nc(N3CCN(c4ccccc4OC)CC3)c2cc1OC | 16.4µM* | ? | -19.4% | 16.4µM* | -129.9% | ?
CCOC(=O)c1ccc(S(=O)(=O)N2CCN(CCc3ccncc3)CC2)cc1 | -30.1% | i | -17.4% | -60.9% | -22.5% | -12.4%
Cc1cc(C)c2c(c1)/C(=c1/sc3n(c1=O)CN(c1ccccc1)CN=3)C(=O)N2 | 16.4µM* | ? | -17.9% | 10.3µM* | 4.1% | 9.6%
O=C(CN1C(=O)NC2(CCc3ccccc32)C1=O)c1cccs1 (stereo not given) | -5.5% | i | 9.7% | -24.9% | 11.1% | 5.6%
O=C(c1ccc(F)cc1)N1CCN(c2ccccn2)CC1 | -4.1% | i | 7.4% | 0.1% | -5.4% | -0.8%
COc1ccccc1CN(C)CC(=O)Nc1cccc(S(=O)(=O)N2CCCCC2)c1 | 23.1µM* | ? | -17.2% | 16.4µM* | -18.9% | -2.3%
O=[N+]([O-])c1ccc(N2CCN(Cc3ccncc3)CC2)cc1 | 18.4µM* | i | · | ? | -1.7% | -16.0%
O=C1c2ccc(-c3ccc4c(c3)C(=O)N(CCO)C4=O)cc2C(=O)N1CCO | 6.0% | i | · | 5.5% | -7.3% | -4.5%
O=C1c2oc3ccccc3c(=O)c2C(c2ccc(O)cc2)N1Cc1ccc2c(c1)OCO2 (stereo not given) | -20.6% | · | · | -0.1% | 4.1% | 1.3%
CC(C)Cc1nc2ccccc2n1CCc1ccccc1 | ? | i | -0.1% | 23.1µM* | -26.0% | -5.2%
COc1ccc2[nH]cc(CCNc3ncncc3-c3ccccc3Cl)c2c1 | ? | · | · | 23.1µM* | · | ·
CSCCC(NC(=O)COc1ccccc1)C(=O)N(C)Cc1cccc(F)c1 (stereo not given) | ? | i | 1.9% | ? | -3.9% | -0.1%
C/C(=N\NC(=O)c1cccc2ccccc12)c1ccccn1 | 1.46µM* | 3.55µM* | ? | 1.16µM* | -10.8% | 3.16µM*
CCn1nc(C)c2c(-c3ccccc3)cc(=O)n(C(C)C(=O)NCCc3ccc(Cl)cc3)c21 (stereo not given) | ? | ? | ? | ? | -1.4% | 0.5%
